Active and inactive are the calls of the source. Calls come from the whole dose curve; as a rule, active = well fitted curve in the direction sought with a large enough effect; inconclusive = small, poorly fitted or top-dose-only effect, or effect the other way, or another doubt; inactive = no such curve, though single readings can be large or run the other way.
assay: Inducers of the Endoplasmic Reticulum Stress Response (ERSR) in human glioma: Validation (AID 504836); details: human glioma cells, ER stress response reporter; series mostly up to 38.3 µM
How it was run: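 ERSR induction read as luciferase luminescence (Bright-Glo, 10 min at room temperature) in stably transfected human U87-MG glioma cells exposed to compounds for 16 h, using GRP78 as sensor.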

Row | SMILES | outcome
1 | COc1ccc(C(=O)N2CCCC2=O)cc1 | inactive
2 | Nc1c2c(nc3ccccc13)CCCC2O (stereo not given) | inactive
3 | CC(C(=O)O)c1ccc(CC2CCCC2=O)cc1 (stereo not given) | inactive
4 | CC(C)(C)c1ccc(C(=O)CCCN2CCC(OC(c3ccccc3)c3ccccc3)CC2)cc1 | inactive
5 | Nc1c2c(nc3ccccc13)CCCC2 | inactive
6 | CCc1cccc2c3c([nH]c12)C(CC)(CC(=O)O)OCC3 (stereo not given) | inactive
7 | COc1ccccc1N1CCN(CC(O)COc2cccc3ccccc23)CC1 (stereo not given) | inactive
8 | Clc1ccc(Cn2c(CN3CCCC3)nc3ccccc32)cc1 | inactive
9 | O=C1N(c2ccccc2)c2ccccc2C1(Cc1ccncc1)Cc1ccncc1 | inactive
10 | COc1ccc2c(c1OC)C(=O)O[C@@H]2[C@H]1c2c(cc3c(c2OC)OCO3)CCN1C | inactive
11 | COC(=O)C1=CCCN(C)C1 | inactive
12 | Cc1cc(C(C)(C)C)cc(C)c1CC1=NCCN1 | inactive
13 | CCCCCN(CCCCC)C(=O)C(CCC(=O)O)NC(=O)c1ccc(Cl)c(Cl)c1 (stereo not given) | inactive
14 | CN1CCN(C2Cc3ccccc3Sc3ccc(Cl)cc32)CC1 (stereo not given) | inactive
15 | COCCOC(=O)C1=C(C)NC(C)=C(C(=O)OC/C=C/c2ccccc2)C1c1cccc([N+](=O)[O-])c1 (stereo not given) | inactive
16 | CC1=C(CC(=O)O)c2cc(F)ccc2/C1=C\c1ccc(S(C)=O)cc1 (stereo not given) | inactive
17 | NC(N)=NCCC[C@H](N)C(=O)O | inactive
18 | CN(C(=O)CCCOc1ccc2[nH]c(=O)ccc2c1)C1CCCCC1 | inactive
19 | COc1ccc2c(c1)c(CC(=O)O)c(C)n2C(=O)c1ccc(Cl)cc1 | inactive
20 | NS(=O)(=O)c1cc2c(cc1Cl)NC(C1CC3C=CC1C3)NS2(=O)=O (stereo not given) | inactive
